# High-throughput results deposited in PubChem by several laboratories.
# Sampled rows, rich in hits. Any-hit rate of the full collection: about 2.1%.
# RN4220 kill: kills Staphylococcus aureus RN4220 | S. aureus RN4220 growth, OD600, 16 h | inhibition, % (test concentration not listed) | hit rate 0.33% among 330,000; in the data active means inhibition above about 85%
# PrP 5UTR inh: inhibition of PrP 5' UTR reporter expression; cell-based PrP 5' UTR mRNA reporter, plate reader; AID 488862; hit rate 0.35% among 340,000; inhibition, % (no concentration beside the values); in the data active means inhibition above about 52%
# Sa ugtP lethal: kills S. aureus RN4220 lacking UgtP | growth inhibition, % (concentration not given with the values) | hit rate 0.54% among 330,000 | S. aureus RN4220 ugtP deletion, OD600 growth, 16 h; in the data active means growth inhibition above about 68%
# PrPC surface inh: inhibitors of human cell surface prion protein PrPC; P04156; TR-FRET read-out; inhibition, % at 13.8 µM; hit rate 0.43% among 370,000; AID 720596; in the data active means inhibition above about 24%
# CCHFV vOTU inh: blocks the CCHF virus ovarian tumor domain protease | inhibition, % at 11.5 µM | CCHFV vOTU protease, Pep-AMC fluorescence | AID 651958 | hit rate 0.55% among 370,000; in the data active means inhibition above about 30%
# PfHsp40 rescue: compounds rescuing yeast from Plasmodium falciparum HSP40 toxicity; S. cerevisiae expressing PfHsp40, growth rescue, ATP luminescence; growth rescue, % at 12.5 µM; hit rate 0.68% among 340,000; AID 504582; in the data active means growth rescue above about 28%, passing the limit was not always enough;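 further: yeast W303a lacking pdr1 and pdr3 grown in galactose medium; growth measured after three days at 30 °C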
# Numbers stand for hits; i = inactive; nt = not tested or not shown.
SMILES,RN4220 kill,PrP 5UTR inh,Sa ugtP lethal,PrPC surface inh,CCHFV vOTU inh,PfHsp40 rescue
O=C(NCc1ccccn1)c1ccc(Cn2c(=S)[nH]c3ccccc3c2=O)cc1,i,i,i,i,i,i
Cc1cc(N/N=C/c2ccccc2[N+](=O)[O-])nc(-n2nc(C)cc2C)n1,nt,i,nt,i,i,55
COc1cccc(C(=O)ON=Cc2ccc(Sc3ccc(C)cc3)nc2)c1,i,nt,i,nt,nt,nt
Cn1nc(-c2ccc(Cl)cc2)nc2c(=O)n(C)c(=O)nc1-2,100.4,i,100.5,nt,nt,nt
Cc1ccc(SC(CCN2CCC(C)CCC2=O)c2ccccc2)cc1 (stereo unspecified),i,nt,i,nt,nt,nt
c1ccc(-c2ccc(C(c3ccccc3)n3ccnc3)cc2)cc1 (stereo unspecified),i,i,i,i,i,176
CC1CN(C(C)CO)C(=O)c2cccc(NC(=O)c3cnccn3)c2OC1CN(C)C(=O)Nc1ccc2c(c1)OCO2 (stereo unspecified),i,nt,i,nt,nt,nt
O=S1(=O)CCOCC(CC2CCCCC2)N1Cc1ccccc1Br (stereo unspecified),i,nt,i,nt,nt,nt
CC(C)C1Nc2c(O)cc(Cl)c([N+](=O)[O-])c2C2C=CCC21 (stereo unspecified),87.4,i,93.2,i,i,i
C=CCn1c(SC(F)F)nc2scc(-c3ccco3)c2c1=O,i,i,95.2,i,i,i
CCc1nnc(N/N=C/c2c(Cl)cccc2Cl)n1N,nt,nt,nt,i,77,i
Cc1ccc(C)c2c1[nH]c1ccc([N+](=O)[O-])cc12,i,i,84,i,i,i
Cc1ccc(C(=O)CSc2nnc(-c3ccc4[nH]c(C)c(C)c4c3)o2)cc1C,i,i,98,i,i,i
Nc1nc(-c2ccc(Oc3ccccc3)cc2)cs1,i,i,i,i,i,185.2
Cc1ccc(CCNC(=O)c2nnn(-c3cc(C)cc(C)c3)c2N)cc1,i,i,i,i,i,48.0
S=C(NCc1ccccn1)Nc1cccc(Cl)c1,i,i,i,i,i,i
COc1ccc(C2C3C(=O)N(C(C)(C)C)C(=O)C3[C@]3(Cc4ccc(Cl)cc4)C(=O)N(c4cccc(Br)c4)C(=O)N23)cc1 (stereo partly specified),i,nt,i,nt,nt,nt
Clc1cccc(CON/C=N/c2ncnc3sccc23)c1,nt,i,nt,i,i,811.6
CCCCCCCC(=O)N1CCN(c2cc3c(cc2F)c(=O)c(C(=O)O)cn3CC)CC1,95,i,99,i,i,i
CCSc1nnc(NC(=O)c2cccc(S(=O)(=O)N(C)c3ccccc3)c2)s1,i,i,i,i,i,30
CC1CN(C(C)CO)C(=O)c2cccc(NC(=O)C3CC3)c2OC1CN(C)Cc1ccc(Cl)c(Cl)c1 (stereo unspecified),i,nt,i,nt,nt,nt
COc1ccc(-n2sc3ccc(F)cc3c2=O)cc1,nt,i,nt,i,i,125
CCOC(=O)c1c(C)[nH]c(N=Nc2cccc(OC)c2)c1C,i,i,i,i,i,77
COC(=O)[C@]12C[C@H](CC(=O)NCc3cccc(C(F)(F)F)c3)C(=O)N(Cc3cccc4ccccc34)C1=C[C@H](C(C)C)O[C@@H]2C1CC1,nt,nt,nt,i,i,nt
S=c1nc(-c2sccc2OCc2ccc(Cl)cc2Cl)[nH][nH]1,i,i,i,i,i,45
SMILES,RN4220 kill,PrP 5UTR inh,Sa ugtP lethal,PrPC surface inh,CCHFV vOTU inh,PfHsp40 rescue
CC(=O)Nc1cc2c(cc1[N+](=O)[O-])-c1ccccc1C2=NO,nt,i,nt,i,i,i
Cc1cc(C)cc(NC(=O)COC(=O)CCCNC(=O)c2ccc(Cl)cc2)c1,i,i,98.7,i,i,i
CC(C)(C)c1ccc2c(c1)OC(C(=O)NN=Cc1ccc([N+](=O)[O-])o1)CO2 (stereo unspecified),99.9,nt,99.5,nt,nt,nt
COC(=O)c1ccc(C=NOCC(=O)Nc2cc(F)ccc2F)cc1,i,nt,i,nt,nt,nt
COC(=O)C1CCN(C2=C(NS(=O)(=O)c3ccc(Cl)cc3)C(=O)c3ccccc3C2=O)CC1,i,i,i,i,i,i
O=C(O)c1ccc(N/N=C/C(Br)=C/c2ccccc2)cc1,nt,i,nt,i,i,183
CCOC1OC(C(N)=O)=CC(c2ccc(Br)cc2)C1CCCO (stereo unspecified),i,nt,i,nt,nt,nt
C#Cc1ccc(C2C=C(C(=O)NCc3ccccc3)OC(OCc3ccc(CO)cc3)C2)cc1 (stereo unspecified),i,nt,i,nt,nt,nt
Cc1ccc(-c2cc(-c3cccc(F)c3)n[nH]2)c(O)c1,i,i,i,i,i,65.6
O=C(CCSc1ccc(Br)cc1)c1ccc(O)cc1,i,i,i,i,i,537
